Most compounds without a hit are left out; they make up all but 3% or so of the library.
Mtb FBA inh – Mtb FBA enzyme inhibitors, primary screen, biochemical, fluorescence, strain H37Rv. Fructose-bisphosphate aldolase (Mycobacterium tuberculosis (strain ATCC 25618 / H37Rv)), …. purified M. tuberculosis FBA, fluorescence read-out. hit rate 2.3% among 360,000. inhibition, % at 1 µM;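 further: 0% = vehicle and 100% = reference inhibitor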
Target sequence (P9WQA3 whole entry, looked up): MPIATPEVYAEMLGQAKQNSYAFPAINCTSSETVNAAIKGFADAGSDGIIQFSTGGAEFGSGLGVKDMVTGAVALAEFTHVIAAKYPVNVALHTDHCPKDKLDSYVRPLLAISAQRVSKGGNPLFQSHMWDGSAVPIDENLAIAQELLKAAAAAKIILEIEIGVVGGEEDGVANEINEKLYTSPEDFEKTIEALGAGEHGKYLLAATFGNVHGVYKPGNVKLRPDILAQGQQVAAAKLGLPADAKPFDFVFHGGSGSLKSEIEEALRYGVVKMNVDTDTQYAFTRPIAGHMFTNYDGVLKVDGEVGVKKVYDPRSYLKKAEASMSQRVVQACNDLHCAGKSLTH
GDH-TPI counter-1 – GDH-TPI coupling enzyme inhibitors, primary screen, artefact control for M. tuberculosis FBA inhibitor project, biochemical, absorbance, full deck; GDH-TPI coupled enzyme counterscreen, NADH absorbance; inhibition, % at 4.8 µM; hit rate 1.2% among 360,000; AID 588335, 2011; in the data active means inhibition above about 30%;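 further: 0% = DMSO wells and 100% = wells lacking the enzyme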
BioA inh – M. tuberculosis BioA enzyme inhibitors, primary screen, biochemical, plate reader, single point, HTS. 7,8-diaminopelargonic acid synthase BioA (Mycobacterium tuberculosis). purified M. tuberculosis BioA enzyme. inhibition, % at 9.99 µM. hit rate 0.096% among 360,000; in the data active means inhibition above about 40%
Vc quorum ag – inducers of Vibrio cholerae quorum light production without autoinducers, primary screen, BH1578 luxS cqsA deficient, single point. hit rate 0.16% among 350,000. V. cholerae BH1578 lux reporter, luminescence, 6 h. AID 588436, 2011. activation, % at 18.7 µM; in the data active means activation mostly above about 9.7%, no sharp cut-off
Mtb FBA inh conf – M. tuberculosis aldolase blockers, biochemical, fluorescence, strain H37Rv, confirmation; hit rate 78% among 5,600; inhibition, % at 1 µM; AID 651616, 2012; purified M. tuberculosis FBA, fluorescence read-out; shares compounds with Mtb FBA inh;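 further: 0% = vehicle wells and 100% = reference inhibitor wells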
GDH-TPI counter-2 – GDH-TPI coupling enzyme inhibitors, artefact control for M. tuberculosis FBA inhibitor project, biochemical, fluorescence, high throughput; shares compounds with Mtb FBA inh; GDH-TPI coupled enzyme counterscreen; inhibition, % at 1 µM; hit rate 81% among 5,600; in the data active means inhibition above about 10%
GDH-TPI DR – GDH-TPI coupling enzyme inhibitors, dose response, artefact control for M. tuberculosis FBA inhibitor project, biochemical, fluorescence, IC50 | shares compounds with Mtb FBA inh | GDH-TPI coupled enzyme assay, artifact counterscreen | IC50, µM | hit rate 79% among 170 | AID 652145, 2013; call rule not given here
* hit, by the source's call; i = inactive; . = no result shown; + = active, no number. Unless noted, no stated cut-off is given here; in the data, active means inhibition above about 27%; inactive means the rest.

SMILES	Mtb FBA inh	GDH-TPI counter-1	BioA inh	Vc quorum ag	Mtb FBA inh conf	GDH-TPI counter-2	others
C/C=C/c1ccc([C@@H]2[C@@H](C#N)N(C(=O)Cc3ccccn3)[C@@H]2CO)cc1	.	.	-2	.	.	.
CC(C)NC(=O)Nc1ccc2c(c1)C(=O)N([C@@H](C)CO)C[C@H](C)[C@@H](CN(C)C(=O)Nc1ccccc1)OCCCC[C@H](C)O2	.	.	2	.	.	.
COc1ccc2nc3ccccc3[n+]([O-])c2c1	4	15	-8	-1	.	.
COCCNc1nc(SC)nc2sc3c(c12)CCN(C)C3	80*	-4	12	i	196*	177*
Cc1cc(=O)oc2c3c(ccc12)OC/C3=N/N	94*	15	.	i	+	+
O=C(CCC1CCCN(C(=O)C2=CCCC2)C1)N1CCN(c2ccccn2)CC1 (stereo unspecified)	41*	5	.	0	1	-3
CC(C)(c1ccc(O)cc1)c1ccc(O)c(C(=O)O)c1	61*	0	0	0	60*	52*
Cc1cc(NC(=O)CCCC(=O)NCc2cccs2)no1	57*	-8	0	i	88*	62*
COc1ccc(-c2cc(=O)c3cc(O)ccc3o2)cc1	1	29	1	-1	.	.
CCCCC(CC)Cn1c(N)c(C#N)c2nc3ccccc3nc21 (stereo unspecified)	50*	10	-3	-11	7	-5
C[C@@H]1CN([C@H](C)CO)S(=O)(=O)c2ccc(-c3cccc(F)c3)cc2O[C@H]1CN(C)C(=O)C1CC1	.	.	4	.	.	.
Cc1ccc(-c2cnc3c(c2)C(=O)N([C@H](C)CO)C[C@H](C)[C@H](CN(C)C(=O)Cc2ccccc2)O3)cc1	.	.	1	.	.	.
CCCOc1ccc2c3c(c(=O)oc2c1)CCCC3	60*	3	3	3	97*	76*
COc1ccc(-c2cn3cccnc3n2)cc1NC(=O)c1cc(OC)c(OC)c(OC)c1	32*	20	.	2	+	+
C[C@H]1CN([C@@H](C)CO)C(=O)Cc2cc(NC(=O)CCN3CCOCC3)ccc2O[C@@H]1CN(C)C	.	.	-2	.	.	.
CO[C@@H]1CN(C)C(=O)c2cc(NC(=O)C3CCOCC3)ccc2OC[C@@H](C)N(Cc2cccnc2)C[C@@H]1C	.	.	1	.	.	.
O=C(CCC1CCCN(C(=O)CC2=CCCCC2)C1)N1CCN(c2ccccn2)CC1 (stereo unspecified)	9	7	1	-2	.	.
CC(=O)Nc1c(-c2ccc(F)cc2)nc2ccccn12	25	4	6	0	.	.
O=C(C[C@@H]1CC[C@H](NC(=O)C2CCOCC2)[C@H](CO)O1)Nc1nccs1	.	.	-2	.	.	.
COc1ccccc1-c1cc(NC(C)=O)c2ncc(-c3ccc(S(C)(=O)=O)cc3)n2c1	59*	16	0	i	71*	62*
O=C(CNc1ccccc1C(=O)O)c1ccccc1	28*	2	-1	i	34*	32*
Cc1cc(OCC(=O)N2CCC(O)CC2)c2c(C)cc(=O)oc2c1	100*	4	0	0	142*	105*
CN(C)CCN(Cc1cc2cc3c(cc2[nH]c1=O)OCO3)C(=S)NCc1ccco1	32*	25	.	0	77*	52*
CC=Cc1ccc2n(c1=O)C[C@@H]1[C@@H](CO)[C@H](C(=O)N3CCc4ccccc4C3)N(C(=O)C3CC3)[C@H]21 (mixture of isomers)	.	.	0	.	.	.
C[C@@H]1CN([C@@H](C)CO)C(=O)Cc2cc(NS(=O)(=O)c3ccc(Cl)cc3)ccc2O[C@@H]1CN(C)C(=O)Nc1cccc2ccccc12	.	.	-3	.	.	.
SMILES	Mtb FBA inh	GDH-TPI counter-1	BioA inh	Vc quorum ag	Mtb FBA inh conf	GDH-TPI counter-2	others
CCc1nc(C(N)=O)c2[nH]c(=O)n(-c3ccccc3F)c2n1	105*	8	-2	-5	91*	74*
COc1ccc(-c2oc3cc(OC(C)=O)cc(OC(C)=O)c3c(=O)c2OC)cc1	3	23	0	-1	.	.
CCc1nc(N2CCOCC2)c(C#N)c2c1CCCC2	38*	2	5	i	+	+
O=C(N/N=C/c1cccnc1)c1ccc([N+](=O)[O-])cc1	-3	24	.	0	.	.
Cc1ccc(Cn2c(C3CCCN3c3nc(-c4ccc(F)cc4)cs3)nc3cc(C(=O)NCCCO)ccc32)cc1 (stereo unspecified)	70*	9	-3	5	9	5
CCNC(=O)[C@H]1[C@H](CO)[C@H]2Cn3c(ccc(-c4ccccc4F)c3=O)[C@H]2N1C(=O)CC	.	.	0	.	.	.
Fc1ccc(-c2csc(N3CCC(c4ccccc4)C3)n2)cc1 (stereo unspecified)	3	-3	0	i	.	.
COc1ccccc1CNC(=O)C[C@@H]1CC[C@@H]2[C@H](COC[C@H](O)CN2Cc2cccc(-c3ccncc3)c2)O1	.	.	-1	.	.	.
Cc1cc(OCC(=O)NCCN2CCOCC2)c2c(C)c(C)c(=O)oc2c1	52*	10	0	0	-6	-6
CCC(=O)N1C[C@H](C)[C@H](OC)CN(C)C(=O)c2ccc(NC(=O)c3ccc(F)cc3)cc2OC[C@@H]1C	.	.	-1	.	.	.
Cc1cc(C)c(C#N)c(N2CCCC(C(N)=O)C2)n1 (stereo unspecified)	57*	-3	0	.	+	+
CC(C)Cn1cc(-c2cccc3nccn23)cn1	105*	4	0	0	0	-2
Nc1ccccc1C(=O)OCC(=O)N1CCc2ccccc21	35*	1	-1	i	59*	43*
Cn1cccc1-c1nc2ccc(NC(=O)c3ccco3)cc2[nH]1	0	27	4	i	.	.
CNC(=S)N/N=C/c1ccc(-c2ccc(C(=O)O)cc2)o1	41*	53*	-1	-1	+	+
COC(=O)c1sccc1NC(=S)Nc1ccc(F)cc1F	70*	6	.	0	79*	51*
OCCCNc1cc(-c2ccccc2)nc2cc(-c3ccc(F)cc3)nn12	59*	15	-2	-1	102*	77*
CCCc1cc(=O)oc2cc(C)cc(OC(C)C(=O)NCc3cccnc3)c12 (stereo unspecified)	70*	4	1	0	5	-3
OC[C@H]1[C@H](c2ccc(C#Cc3ccccc3F)cc2)[C@H]2CN(Cc3cncnc3)CCCCN21	.	.	5	.	.	.
CC(C)COc1cccc(C(=O)Nc2ccc(S(=O)(=O)N3CCOCC3)cc2)c1	0	1	1	-6	.	.

Bioassay records from PubChem BioAssay.
